Bioassay records deposited in PubChem BioAssay by several laboratories.
Avidin bead fluor = compound fluoresces at 488/530 nm on avidin beads; compound fluorescence 488/530 nm, flow cytometry; stronger effect = higher value; hit rate 0.38% among 220,000; fluorescence (KMESF) at 10 µM; in the data active = fluorescence above about 47
GSH fluor = compound fluoresces at 488/530 nm on GSH beads | GSH beads flow cytometry, compound fluorescence 488/530 nm; stronger effect = higher value | fluorescence (KMESF) at 10 µM | hit rate 0.25% among 190,000 | AID 1776; in the data active = fluorescence above about 89;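 note: glutathione beads carrying GST-tagged Bcl family fusion proteins plus one bare bead set; values are compound well signal with DMSO vehicle wells as background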
PGE2 EP2 inh = EP2 receptor (human) inhibition; P43116; C6 glioma cells expressing human EP2, cAMP TR-FRET; cells stimulated with saturating PGE2; inhibition, % at 25 µM; hit rate 0.52% among 260,000;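 active = percent inhibition above 40 after rounding to a whole number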;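 note: rat C6 glioma host cells with rolipram phosphodiesterase inhibitor present; the protocol text gives 20 µM as final concentration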
Target sequence (P43116 whole entry, looked up): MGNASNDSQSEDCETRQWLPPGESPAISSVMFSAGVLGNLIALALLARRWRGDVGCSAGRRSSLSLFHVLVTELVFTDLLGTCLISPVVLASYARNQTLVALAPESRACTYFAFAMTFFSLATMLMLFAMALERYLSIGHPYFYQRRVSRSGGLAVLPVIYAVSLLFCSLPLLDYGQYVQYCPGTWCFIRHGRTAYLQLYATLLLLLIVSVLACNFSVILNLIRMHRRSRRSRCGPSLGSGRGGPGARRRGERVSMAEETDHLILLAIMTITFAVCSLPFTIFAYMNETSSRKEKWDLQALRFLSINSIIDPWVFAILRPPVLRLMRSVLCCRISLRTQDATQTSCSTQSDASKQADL
EP2 modulator = modulators of human EP2 prostaglandin E2 receptor; EP2-expressing cells, cAMP HTRF FRET, PGE2 co-stimulation; P43116; induction, % at 25 µM; hit rate 0.83% among 260,000; AID 940;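 active = compounds whose cAMP rise, as percent of the full-agonist control response, exceeds 60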;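 note: rat C6 glioma line stably carrying human EP2 under a CMV promoter; the protocol text gives 20 µM as final concentration; 100% = response of wells given 1 µM PGE2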
Efa HMGR inh = inhibitors of class II HMG-CoA reductase from Enterococcus faecalis; inhibition, % at 10 µM; purified E. faecalis HMGR, NADPH absorbance 340 nm kinetic; hit rate 0.41% among 190,000; AID 1066;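 active = inhibition above a set limit, the median over all tested compounds plus 3 SD, cut at about 9.5% in these data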;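 note: enzyme runs in reverse so mevalonate oxidation gives rising NADPH absorbance; 0% = complete reaction with DMSO and 100% = background rate lacking mevalonate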
EP2 cAMP induct = human EP2 receptor cAMP induction, negative in counter-screens | shares compounds with EP2 modulator | C6 glioma EP2 cells, cAMP HTRF induction; plus low (about EC15) PGE2 agonist | calls only at 20 µM (by protocol) | hit rate 47% among 1,300 | AID 1080;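 active = cAMP induction above 50% in the main assay while under 30% in all four parallel counter assays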;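 note: rat C6 glioma cells stably expressing human EP2 receptor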
* marks the source's active call; other numbers are inactive results; i = inactive; / = not tested or not shown; + = active, no number; ! = a repeat was not active. Most compounds without a hit are left out; they make up all but 2.1% or so of the library.

SMILES	Avidin bead fluor	GSH fluor	PGE2 EP2 inh	EP2 modulator	Efa HMGR inh	others
O=C1NC(=S)NC(=O)C1=Cc1cccc2cc3ccccc3cc12	8	/	97.7*!	-41.7	/
N#CC(C#N)=Cc1ccc(N2CCCC2)cc1	118*	20	7.5	-22.1	0.8
CC12CCC3C(CC=C4CC(O)CCC43C)C1C/C(=C\c1cccc(F)c1)C2=O (stereo unspecified)	11	12	3.3	5.3	-6.4
O=C(O)c1cc(N=Nc2ccc([As](=O)(O)O)cc2)ccc1O	/	/	43.4*	32.6	/
O=c1[nH]c(=O)n(Cc2ccc(F)cc2)c(O)c1C=NCCCO	122*	17	4.9	32.5	6.4
O=C(CNC1CCCCC1)N1CCC2(CC1)OCCO2	8	56	7.5	72.7*!	-8.1	EP2 cAMP induct=i
Cc1ccc(NP(=O)(Oc2ccccc2F)Oc2ccccc2F)cc1	48*	20	6.6	43.8	-8.9
CN1C(=O)C(C2(C#N)CCCCC2)C(=O)N(C)C1=O	7	51	9.4	28.6	0.0
COc1cc(CN2C3CCC2CC(O)(c2ccc(F)cc2)C3)ccc1OC(C)C (stereo unspecified)	/	/	3.6	-15.3	/
CCC(=O)c1cn(Cc2ccccc2)c2ccccc12	11	12	8.4	40.3	0.8
COc1ccc(C2=NCC(=O)N(CC(=O)NCc3cccs3)c3sc4c(c32)CCCC4)cc1	/	/	5.0	-52.2	/
C[C@H](Br)CN(C[C@H](C)Br)c1ccc2c(c1)Cc1ccccc1-2	/	/	57.4*	-27.4	/
C#CCOc1cccc(CN2C3CCC2CC(O)(c2nccn2C)C3)c1 (stereo unspecified)	/	/	2.3	7.1	/
CC(C)Oc1cccc(NC(=O)c2cccn(Cc3ccc4c(c3)OC(F)(F)O4)c2=O)c1	30	13	8.5	-10.4	14.2*
CC(=O)Nc1ccc(NC(=O)CN2C3CCC2CC(O)(c2ccco2)C3)cc1 (stereo unspecified)	/	/	/	-43.0	/
Cn1c(O)c(C=Nc2ccccc2Sc2ccccc2)c(=O)n(C)c1=O	3	4	6.2	61.1*	2.9
Cc1c([C@@H](C)[C@H]2NC[C@H](C)C[C@@H]2O)ccc2c1C[C@@H]1[C@@H]2CC=C2C[C@@H](O)CC[C@@]21C	/	/	43.0*	8.2	/
CC(C)CCNC(=O)c1c(N)n(CC2CCCO2)c2nc3ccccc3nc12 (stereo unspecified)	7	10	4.0	69.4*	-9.0	EP2 cAMP induct=+
COc1ccccc1CNC(=O)CN1C2CCC1CC(O)(c1ccco1)C2 (stereo unspecified)	/	/	/	-3.5	/
Cc1cccc(NP(=O)(Oc2ccccc2F)Oc2ccccc2F)c1C	18	22	7.1	64.8*	-4.7
CC1=NN(c2ccccc2)C(=O)C1/C=C1\C(=O)NC(=O)N(c2cc(C)cc(C)c2)C1=O (stereo unspecified)	19	24	7.8	29.8	-6.6
O=C(CN1C2CCC1CC(O)(c1cccnc1)C2)OC1CCCCC1 (stereo unspecified)	/	/	8.5	-29.9	/
CC(c1ccc(F)cc1)n1cc(C(=O)NC2CCCC2)nn1 (stereo unspecified)	/	/	17.1	-16.6	/
OC[C@@H]1CCCN2CCCC[C@H]12	/	/	7.7	-17.9	/
Nc1c2c(nc3sc4c(c13)CCCCC4)CCCC2	3	10	-0.5	-71.8	0.6
SMILES	Avidin bead fluor	GSH fluor	PGE2 EP2 inh	EP2 modulator	Efa HMGR inh	others
Cn1c(=O)c2[nH]cnc2n(C)c1=O.[CH2-][C@H](Cc1cccc2cc(C(=O)O)c(=O)oc12)OC.[Hg].[OH-]	/	/	59.4*	29.4	/
C#CCOc1ccc(CN2C3CCC2CC(O)(c2ccc(OC)cc2)C3)cc1 (stereo unspecified)	/	/	5.6	-44.2	/
CC(=O)OC1=CC2=CC[C@H]3[C@@H]4CCC(=O)[C@@]4(C)CC(=O)[C@]3(S)[C@]2(C)CC1	/	/	63.3*	-1.3	/
CN(C)C(=O)Oc1cccc(NC(=O)c2ccccc2C(F)(F)F)c1	3	/	19.8	-17.3	/
CC1=NN(c2ccccc2)C(=O)[C@H]1N=Nc1ccc([As](=O)(O)O)c(O)c1	/	/	42.6*	46.3	/
O=C(CN1C(=O)CN=C(c2ccccc2Cl)c2c1sc1c2CCCC1)NCc1cccs1	/	/	10.3	-74.0	/
CCCCCc1nc2c(c(=O)c3ccccc3n2C)c(=O)n1C1CCCCCC1	11	19	121.2*	-13.8	-4.7
Cc1ccc(-c2nn(Cc3ccccc3)cc2C(=O)O)cc1	17	/	2.3	-0.1	/
O=[N+]([O-])c1cc(-c2ccc([As](=O)(O)O)cc2)ccc1[As](=O)(O)O	5	/	46.9*!	-2.9	/
COc1cc2c3cc1Oc1c(O)c(OC)cc4c1[C@@H](Cc1ccc(cc1)Oc1cc(ccc1O)C[C@@H]3N(C)CC2)N(C)CC4	/	/	48.2*	-7.2	/
COc1ccc(-c2nc(C)sc2CC(=O)N(C)CCN(C)C)cc1OC	/	/	2.8	-13.7	/
CCCN1CCC[C@@H]2Cc3[nH]ncc3C[C@H]21	/	/	16.8	-7.3	/
CC(C)c1ccc(N2C(=O)NC(=O)/C(=C/C=C/c3ccco3)C2=O)cc1	17	16	59.2*	-6.4	-5.4
CN(C)C(=O)Nc1cccc(OC(=O)N(C)C)c1	178*	22	12.2	-4.1	-13.1
CCOC(=O)c1c(C)n(Cc2ccc3c(c2)OCO3)c2ccc(O)cc12	7	249*	6.4	38.2	-0.3
CCCC(=O)N(C)C1=Nc2ccc(Cl)cc2C(c2ccccc2)=[N+]([O-])C1	8	/	3.7	9.0	/
O=P(O)(O)c1ccccc1 (tested in a mixture with another compound)	/	/	10.8	25.0	/
Cc1ccccc1-n1nc(C)c(CC(=O)N(CCN(C)C)Cc2cccnc2)c1C	/	/	8.1	-14.5	/
C=CCn1c(O)c(C=NCCN(C)C)c(=O)[nH]c1=O	16	4	14.7	1.3	3.4
O=C(Nc1cccc(C(F)(F)F)c1)c1cccn(Cc2ccc3c(c2)OC(F)(F)O3)c1=O	6	38	3.5	11.6	0.7
CCCCC(CC)CNCC(O)c1ccccc1 (stereo unspecified)	8	13	6.8	7.2	14.6*
C#CCOc1ccc(CN2C3CCC2CC(O)(c2ccc(F)cc2)C3)cc1 (stereo unspecified)	/	/	11.0	-42.8	/
O[C@H](CN1CC1)[C@@H](O)CN1CC1	/	/	42.4*	22.1	/
CC(C)(C)n1nnnc1CN1C2CCC1CC(O)(c1ccc(F)cc1)C2 (stereo unspecified)	/	/	8.6	-2.2	/
COC[C@H]1OC(=O)c2coc3c2[C@@]1(C)C1=C(C3=O)C2CCC(=O)[C@@]2(C)C[C@H]1OC(C)=O (stereo partly specified)	/	/	14.5	50.1	/	EP2 cAMP induct=i
COC(=O)C1=C(N)Oc2c(c(=O)oc3ccccc23)C1c1cccc(C(F)(F)F)c1 (stereo unspecified)	/	/	6.3	-11.0	/
O=C(NC(Cc1ccccc1)C(=O)N1CCC2(CC1)OCCO2)C1CCCCC1 (stereo unspecified)	11	5	2.8	5.7	-0.9
O=C(O)CCC1C(=O)NC(=O)NC1=O	/	/	5.7	-0.6	/
Cc1nc(CC(=O)N(CCN(C)C)Cc2ccccc2F)cs1	/	/	8.8	-10.6	/
O=C1NC(=O)N(c2ccccc2)C(=O)/C1=C\C=C\c1ccccc1	3	/	21.1	-43.2	/
